Each structure is given as a SMILES string. Among all 320,000 compounds or so, about 2,100 (0.66%) were called active. Not shown: some 53% with an inconclusive outcome. The call rests on the fitted dose curve; in most records, active means well fitted inhibition curve with a large enough effect in the signal ratio, with a control signal flat (not every such curve was filed as active); inconclusive means small, poorly fitted or top-dose-only effect, or effect the other way, or a change in a side signal; inactive means flat fitted curve, though single readings scatter; the % refers to the signal ratio. The list comes from a sample in which actives are over-represented; it also holds similar structures and randomly drawn compounds.
Potency means the concentration at half of the fitted maximal effect.

A short description of the assay: qHTS Assay for Lipid Storage Modulators in Drosophila S3 Cells.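 On cell number change: cells counted by Cell Tracker Red CMTPX staining in the red channel.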 On lipid storage change, negative = inhibition: on the % scale 0 is the no-effect control and ±100 the full control effect. To be noted: BODIPY lipid droplet fluorescence, 18-24 h, cells fed with added oleic acid; cell number change: measured here: cell count max response; series mostly up to 46.1 µM; lipid storage change, negative = inhibition: at the top concentration. The method in brief:
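Laser-scanning cytometry quantifies lipid droplet accumulation (500–530 nm total intensity; droplet/cell object ratio) in oleic acid-fed (400 uM added) Drosophila S3 cells treated with a concentration series. 20 uM Triacsin C defined 100% inhibition.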
Take `O=C(NC1CCCCCC1)C1CCN(S(=O)(=O)c2ccc(F)cc2)CC1`: the “lipid storage change, negative = inhibition” value is 9.96% (inactive) and the cell number change was found to be -1.11%. For `Cc1c(N)cc(N)cc1C(=O)O`, the outcome was inactive.

Regarding `O=C(NCCO)C1(c2ccc(Cl)cc2)CCCC1`, the Potency is 20.6 µM (active) and the cell number change is -14.3%. In the case of `O=C(Nc1cccc(-n2cnnn2)c1)c1ccoc1COc1ccc(Cl)cc1`, the Potency was 29.1 µM (active) and the cell number change came to -18.1%. Take `CN(C)c1ccc(/C=N/NC(=O)c2ccc(CN3C(=O)c4cccc5cccc3c45)cc2)cc1`: the “lipid storage change, negative = inhibition” value is 13% (inactive) and the cell number change was 10.4%.

On to `O=C(CCC1COc2ccccc2O1)NCC1COc2ccccc2O1` (stereo not given), for which the “lipid storage change, negative = inhibition” value was 10.9% (inactive) and the cell number change amounted to 8.2%. On to `Cc1cccc(/N=C/c2nc(-c3ccccc3Br)oc2O)n1`, for which the “lipid storage change, negative = inhibition” value is 8.31% (inactive) and the cell number change amounted to 18.5%. As to `O=C(CCS(=O)(=O)c1ccccc1)Nc1nc2cc3c(cc2s1)OCO3`, the “lipid storage change, negative = inhibition” value was 10.2% (inactive) and the cell number change is -2.46%. The like results for `Cc1cc(C)n(-c2cc(N3CCOCC3)ncn2)n1` were, in that order, 9.99% (inactive) and -1.49%.

Turning to `O=[N+]([O-])c1cc(S(=O)(=O)N2CCCCCC2)ccc1F`, the Potency is 14.6 µM (active) and the cell number change stood at -27.8%. With `CN1CCN(c2oc(-c3ccco3)nc2S(=O)(=O)c2ccccc2)CC1`, the “lipid storage change, negative = inhibition” value was 15.9% (inactive) and the cell number change was determined as 0.475%.

Consider `CCOC(=O)c1sc(NC(=O)c2ccccc2C(=O)O)c(C(=O)OCC)c1C`, for which the “lipid storage change, negative = inhibition” value was 9% (inactive) and the cell number change was -2.04%. Turning to `COc1ccc2c(c1)c(CC(=O)OC(C)C(=O)N(C)C)c(C)n2C(=O)c1ccc(Cl)cc1` (stereo not given), the Potency is 1.46 µM (active) and the cell number change is -15.8%. With `COCCNC(=O)C1(C)C=CC2(CCCCC2)N1C(=O)c1ccccc1` (stereo not given), the “lipid storage change, negative = inhibition” value was -1.28% (inactive) and the cell number change was -12.7%. Regarding `CCC(C)(C)n1nnnc1C(c1cc2cc(C)cc(C)c2[nH]c1=O)N1CCCC1` (stereo not given), the “lipid storage change, negative = inhibition” value is 8.01% (inactive) and the cell number change worked out at 6.4%.

As to `Cc1ccc(SCc2cc(=O)n3[nH]c(C)nc3n2)cc1`, the compound was classed as inactive.

On to `Cc1c(C)n(Cc2ccc(F)cc2)c2ccc(C(=O)NCCCN3CCOCC3)cc12`, for which the Potency is 29.1 µM (active) and the cell number change is 38.2%. As for `CNNC(=O)C(C)NC(=O)c1ccc(Br)cc1` (stereo not given), the “lipid storage change, negative = inhibition” value is 11.6% (inactive) and the cell number change was determined as 10.8%.

Consider `O=C1CC(c2ccccc2)CC(=NCCO)/C1=C(\O)CCCN1C(=O)c2ccccc2C1=O` (stereo not given), for which the “lipid storage change, negative = inhibition” value was -0.796% (inactive) and the cell number change is -9.46%.

Turning to `O=C(O)C1CC1C(=O)N1CCN(c2ccc(Cl)c(Cl)c2)CC1` (stereo not given), the “lipid storage change, negative = inhibition” value is 3.52% (inactive) and the cell number change was 16.3%. Turning to `Cc1cc(=O)oc2cc(Oc3ccc(C(N)=O)cc3[N+](=O)[O-])ccc12`, the “lipid storage change, negative = inhibition” value was 0.639% (inactive) and the cell number change is 5.31%.

`COc1cccc(CN2CCSCC2)c1`: the “lipid storage change, negative = inhibition” value was -2.92% (inactive) and the cell number change is 8.55%. In the case of `COc1cccc(-c2cc(C(=O)N/N=C/c3ccco3)c3ccccc3n2)c1`, the “lipid storage change, negative = inhibition” value was -13.5% (inactive). `C#CCOC(=O)C[N+](C)(C)CC=C`: the “lipid storage change, negative = inhibition” value is -14.8% (inactive) and the cell number change was 12.5%. On to `Cc1cc(C)nc(OC(C(=O)O)C(OCC(C)C)(c2ccccc2)c2ccccc2)n1` (stereo not given), for which the Potency was 29.1 µM (active) and the cell number change is -23.5%. With `CCN(CCNC(=O)C1CCN(S(=O)(=O)c2c(C)noc2C)CC1)c1ccccc1`, the “lipid storage change, negative = inhibition” value was 3.9% (inactive) and the cell number change was determined as 0.289%. `O=C(Nc1ccc(S(=O)(=O)N2CCCCC2)cc1)C1CC1`: the “lipid storage change, negative = inhibition” value is 11.8% (inactive) and the cell number change is 19.3%.

On to `CN1CCN(S(=O)(=O)c2cccc(C(=O)Nc3cc(C(F)(F)F)ccc3N3CCCC3)c2)CC1`, for which the “lipid storage change, negative = inhibition” value was 15.5% (inactive) and the cell number change came to 1.88%. With `COc1ccccc1N1CCN(C(=O)C(=O)c2cn(CC(=O)N3CCCCCC3)c3ccccc23)CC1`, the Potency is 11.6 µM (active) and the cell number change was -23.8%.

Regarding `COc1ccccc1/C=C/C(=O)c1ccc(Cl)cc1`, the Potency was 4.61 µM (active) and the cell number change was 1.97%. Regarding `Cc1ccc(-n2c(C)cc(C(=O)COC(=O)c3ccc[nH]c3=O)c2C)cc1C`, the “lipid storage change, negative = inhibition” value is 1.49% (inactive) and the cell number change was -2.22%. Consider `Cc1nnc2n1CCCCC2`, for which the “lipid storage change, negative = inhibition” value is 4.69% (inactive) and the cell number change is 4.65%. `CC(=O)Nc1ccc(S(=O)(=O)Nc2nc3ccc(C)cc3s2)cc1`: the “lipid storage change, negative = inhibition” value is 8.73% (inactive) and the cell number change was 6.47%.

For `NNC(=O)c1ccc2[nH]c3c(c2c1)CCCC3`, the “lipid storage change, negative = inhibition” value was 6.92% (inactive) and the cell number change is 7%.

With `O=C(CSc1ccccc1)Nc1cccc(S(=O)(=O)N2CCOCC2)c1`, the “lipid storage change, negative = inhibition” value is -7.81% (inactive) and the cell number change turned out to be -14.2%.

In the case of `O=C(CN(Cc1ccccc1)S(=O)(=O)c1ccccc1)N/N=C/c1ccc([N+](=O)[O-])cc1`, the call was inactive and the cell number change was -4.65%. `COc1cn(-c2ccccc2)nc1C(=O)OCC(=O)Nc1ccc(C)c(C)c1`: the “lipid storage change, negative = inhibition” value was 8.1% (inactive) and the cell number change worked out at -22.3%. Take `Cc1noc(C)c1C(=O)OCC(=O)Nc1cccc(S(=O)(=O)N(C)C)c1`: the “lipid storage change, negative = inhibition” value was 3.18% (inactive) and the cell number change is -1.55%. Turning to `C=CCN1C(=O)C2(OCCO2)c2cc(C)ccc21`, the “lipid storage change, negative = inhibition” value is -2.45% (inactive) and the cell number change was 5.32%. With `CS(=O)(=O)c1cccc(C(=O)NCc2ccccc2)c1`, the call was inactive. Turning to `O=Cc1cccn1-c1sc2c(c1C(=O)O)CCCC2`, the “lipid storage change, negative = inhibition” value is 0.304% (inactive) and the cell number change is -5.54%.

`COC(=O)CN1C(=O)N/C(=C/c2ccc(OC)cc2)C1=O`: the “lipid storage change, negative = inhibition” value was -9.61% (inactive) and the cell number change is -7.72%. With `S=C(NCC1CCCO1)Nc1ccccc1` (stereo not given), the “lipid storage change, negative = inhibition” value was -17.6% (inactive) and the cell number change is -0.626%.

Consider `NC(=O)c1nsc(C(=O)N(CC(=O)NC2CCCC2)c2cnc3ccccc3c2)c1N`, for which the “lipid storage change, negative = inhibition” value was -11% (inactive) and the cell number change is -18%. The corresponding values for `O=C1C2CCCN2C(c2cccs2)N1c1ccc(F)cc1` (stereo not given) are 0.267% (inactive) and -1.44%.

Take `Cc1cc(C)c(OCC(=O)OCC(=O)NC2CCCCCCC2)c(C)c1`: the Potency is 1.84 µM (active) and the cell number change was 19.3%. In the case of `CCCC(=O)NCCSC`, the “lipid storage change, negative = inhibition” value was 5.9% (inactive) and the cell number change is -17.4%.
